# In PubChem BioAssay (NCATS):
# Several values for one entry are separate records, joined by “and”; a condition that tells them apart may be missing. Equal values may be shown once. Results filed as inconclusive are left out. A call without a number means that no potency is given here. Values without a mark were called inactive. Activity calls are given as the source filed them. Calls follow the shape of the dose curve; as a rule, active = well fitted curve in the direction sought with a large enough effect; inconclusive = small, poorly fitted or top-dose-only effect, or another doubt; inactive = no such curve, though single readings can be large; an effect the other way counts as inactive or inconclusive.
# Key:
# [1] = target: Cellular tumor antigen p53 (Homo sapiens) (UniProt P04637); experiment: Primary qHTS for small molecule compounds that upregulate eGFP-tagged delta133p53alpha (in N-terminal) cells. (AID 2060322); conditions: NCI-H358 eGFP-delta133p53alpha fluorescence, 24 h; activation: active compounds read high; also: nearly all actives have a fitted effect of over 75% in size; also: potency is read from the fitted curve at half-maximal effect;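 as to activation: cells pre-induced with doxycycline then dosed without doxycycline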
# Outline: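 NCI-H358 cells pre-induced 24 h with 10 ng/ml doxycycline for eGFP-delta133p53alpha, plated dox-free and exposed 24 h at 37C to titrated compounds. Fixed, Hoechst-stained; gated GFP peak intensity by laser scanning cytometry, normalized to DMSO (0%) and 57.5 uM 5-azacytidine (100%).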
# [2] = target: Aldehyde dehydrogenase, mitochondrial (Homo sapiens) (UniProt P05091); experiment: qHTS for Inhibitors of the Aldehyde Dehydrogenase Family (ALDH2) Primary screen (AID 2061308); conditions: ALDH2 enzyme inhibition qHTS, 1536-well; series mostly up to 56 µM; also: nearly all actives have a fitted effect of over 55% in size
# [3] = target: Retinaldehyde dehydrogenase 3 (Homo sapiens) (UniProt P47895); experiment: qHTS for Inhibitors of the Aldehyde Dehydrogenase Family (ALDH1A3) Validation screen (AID 2061312); conditions: ALDH1A3 enzyme inhibition qHTS validation, fluorescence; series mostly up to 84.7 µM; also: nearly all actives have a fitted effect of over 45% in size
# [4] = target: Retinaldehyde dehydrogenase 3 (Homo sapiens) (UniProt P47895); experiment: qHTS for Inhibitors of the Aldehyde Dehydrogenase Family (ALDH1A3) Primary screen (AID 2061315); conditions: ALDH inhibition qHTS; series mostly up to 56 µM
# Chain of Cellular tumor antigen p53 (Homo sapiens) (P04637 whole entry, looked up): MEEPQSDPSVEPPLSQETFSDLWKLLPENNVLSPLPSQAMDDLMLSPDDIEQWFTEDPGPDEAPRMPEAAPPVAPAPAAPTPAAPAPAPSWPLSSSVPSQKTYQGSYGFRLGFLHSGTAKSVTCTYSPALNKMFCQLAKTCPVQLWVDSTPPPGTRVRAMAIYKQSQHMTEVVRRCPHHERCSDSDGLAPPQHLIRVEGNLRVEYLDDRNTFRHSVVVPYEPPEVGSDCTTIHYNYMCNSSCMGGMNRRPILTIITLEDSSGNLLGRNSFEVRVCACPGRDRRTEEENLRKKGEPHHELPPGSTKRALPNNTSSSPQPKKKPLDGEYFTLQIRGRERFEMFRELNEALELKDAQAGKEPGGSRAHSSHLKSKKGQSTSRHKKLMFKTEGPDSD
SMILES,activation [1],Potency [2],Potency [3],Potency [4],Potency [1]
C/C(=C\C(=O)OCCCCCCCCC(=O)O)C[C@@H]1OC[C@H](C[C@@H]2O[C@H]2[C@@H](C)[C@H](C)O)[C@@H](O)[C@H]1O,-7.64%,inactive,inactive,inactive,–
COc1ccc(-c2csc(NC(=O)[C@H]3CCCCN3S(=O)(=O)c3ccc(C)cc3)n2)cc1,-8.59%,inactive,inactive,inactive,–
C[C@@H](N[C@H]1CCCC[C@@H]1NC(=O)c1ccc(Cl)cc1)c1cccc2ccccc12,21.5%,inactive,inactive,inactive,–
Cc1cc(OCCCS(C)(=O)=O)cc(C)c1-c1cccc(COc2ccc3c(c2)OCC3CC(=O)O)c1 (stereo not given),6.68%,inactive,inactive,inactive,–
COc1cccc(-c2cc(NCc3ccc4c(c3)OCO4)nc(N)n2)c1,-3.82%,inactive,inactive,inactive,–
Cc1cc(-n2c(=O)[nH]c(=O)n(C)c2=O)ccc1Oc1ccc(SC(F)(F)F)cc1,-10.5%,inactive,inactive,inactive,–
Nc1nc(COC(=O)c2ccc([N+](=O)[O-])cc2)nc(Nc2ccccc2)n1,0.477%,inactive,inactive,inactive,–
COc1cccc(CNc2ccc(S(=O)(=O)Nc3nc4ccccc4s3)cc2)c1O,-10.5%,inactive,inactive,inactive,–
C[C@@H](NC(=O)[C@H](O)c1cc(F)cc(F)c1)C(=O)N[C@@H]1C(=O)N(C)c2ccccc2-c2ccccc21,-6.21%,inactive,inactive,inactive,–
COC(=O)c1sccc1S(=O)(=O)Nc1ccc(Nc2ccccc2)cc1OC,-5.73%,inactive,inactive,inactive,–
CC(=O)NC[C@H]1CN(c2ccc(N3CCSCC3)c(F)c2)C(=O)O1,0%,inactive,inactive,inactive,–
Cc1[nH]c2ccccc2c1CCNC(=O)c1cccs1,-18.1%,inactive,inactive,inactive,–
Cc1onc(-c2ccccc2Cl)c1C(=O)N(C)c1ccc(Cl)cc1,-1.43%,inactive,inactive,inactive,–
O=C(Nc1nc2ccccc2n1CCc1ccccc1)c1ccccc1,6.68%,inactive,inactive,inactive,–
COc1ccc(C(=O)N(CCC(C)C)Cc2nc(C)c(C)n2Cc2ccccc2C)c(OC)c1,11.5%,inactive,inactive,inactive,–
COc1cccc(CN(C(=O)CC(C)(C)C)C2CC(C(=O)N3CCNCC3)N(Cc3ccc4c(c3)OCO4)C2)c1 (stereo not given),-10%,inactive,inactive,inactive,–
CCC[C@@]1(CCc2ccccc2)CC(O)=C([C@H](CC)c2cccc(NS(=O)(=O)c3ccc(C(F)(F)F)cn3)c2)C(=O)O1,-3.82%,inactive,inactive,inactive,–
O=C(Nc1ccccc1)c1ccc(Nc2nnc(-c3ccc(O)cc3)c3ccccc23)cc1,2.39%,inactive,inactive,inactive,–
CC(C)(N)c1ncc(-c2ccc(OC(F)(F)F)cc2)[nH]1,-2.86%,inactive,inactive,inactive,–
NC1=NC2(c3cc(NC(=O)c4ccc(F)cn4)ccc3F)COCC2CS1 (stereo not given),-6.68%,inactive,inactive,inactive,–
CCOC(=O)c1ccc(N(C)c2csc(-c3ccccc3)n2)cc1,0%,inactive,inactive,inactive,–
CC(C)C(=O)Oc1ccc(CO)cc1[C@H](CCN(C(C)C)C(C)C)c1ccccc1,16.6% and 0.955%,inactive,inactive,inactive,–
Cc1ccccc1NC(=O)Nc1ccc(CN2C(=O)N([C@@H](CC(C)C)C(=O)N[C@@H](CC(=O)O)c3ccccc3)C(=O)C2(C)C)cc1,-2.86%,inactive,inactive,inactive,–
CC[N+]1(C/C2=C/CCCCCC2)CCC(NC(=O)C2c3cc(Cl)ccc3Oc3ccc(Cl)cc32)CC1 (stereo not given),28.6%,inactive,inactive,inactive,–
CS(=O)(=O)NCC1CCC(Nc2nc3c(s2)CCSc2ccccc2-3)CC1 (stereo not given),-6.21%,inactive,inactive,inactive,–
Cn1c(CO)c(-c2ccccc2)c2cc([N+](=O)[O-])ccc21,-4.77%,inactive,inactive,inactive,–
Cn1c(SCC(=O)N2CCC[C@H]2C(=O)Nc2ccccc2-c2ccccc2)nc2ccccc21,4.77%,inactive,inactive,inactive,–
CN(C)c1nc(Cc2ccc(NC(=O)c3ccc4ccccc4c3)cc2)nc(Cl)c1CC(=O)O,-3.03% and -7.64%,inactive,inactive,inactive,–

SMILES,activation [1],Potency [2],Potency [3],Potency [4],Potency [1]
O=C1COc2nccc(-c3ccccc3F)c2CN1Cc1cc(C(F)(F)F)cc(C(F)(F)F)c1,-4.77%,inactive,inactive,inactive,–
OC1(c2ccc(Cl)c(C(F)(F)F)c2)CCN(CCCC(c2ccc(F)cc2)c2ccc(F)cc2)CC1,13%,inactive,inactive,inactive,–
CCOCCn1nc(CC)c2nc(N3CCC(C(=O)O)CC3)nc(Nc3cc(C)ccn3)c21,0%,inactive,inactive,inactive,–
CCOC(=O)C(CCc1ccccc1)NC1CCCN2CCCC(C(=O)O)N2C1=O (stereo not given),-9.55%,inactive,inactive,inactive,–
Cc1ccc(-c2c(-c3nn(C)c4ncnc(N5CCC(N6CCCCC6)C5)c34)cnn2C)cc1 (stereo not given),2.39%,inactive,inactive,inactive,–
COc1ccc(-c2nc(-c3cc(C(F)(F)F)cc(C(F)(F)F)c3)n(Cc3ccc(C(N)=O)cc3)c2-c2ccc(OC)cc2)cc1,-11%,inactive,inactive,inactive,–
CCOC(=O)c1sc(NC(=O)[C@H](C(C)C)n2c(=O)[nH]c3ccccc3c2=O)nc1C,14.3%,inactive,inactive,inactive,–
O=C(O)CCc1ccc(NCc2cccc3c2CCCN3CCOc2ccccc2)cc1F,2.39%,inactive,inactive,inactive,–
O=C(Nc1ccc(CN2CCOCC2)cc1)c1ccc(-c2cccc(Cl)c2)o1,-8.59%,inactive,inactive,inactive,–
O=c1[nH]c2ccccc2n1CCN1CCN(c2cccc(C(F)(F)F)c2)CC1,-3.34%,inactive,inactive,inactive,–
CCN[C@@H]1C[C@H](N)[C@@H](O[C@H]2OC(CN)=CC[C@H]2N)[C@H](O)[C@H]1O[C@H]1OC[C@](C)(O)[C@H](NC)[C@H]1O,10.5% and 9.67%,inactive,inactive,inactive,–
O=C(NS(=O)(=O)c1ccc(Br)s1)c1ccc(Cl)cc1Cl,-12.4%,inactive,inactive,inactive,–
C[C@@H]1O[C@@H](O[C@H]2[C@H](Oc3cc(O)c(C(=O)CCc4ccc(O)cc4)c(O)c3)O[C@H](CO)[C@@H](O)[C@@H]2O)[C@H](O)[C@H](O)[C@H]1O,-10.5%,inactive,inactive,inactive,–
Oc1ccc(-c2cnc3ccc(NCc4ccco4)nn23)cc1,–,inactive,inactive,inactive,26.9 µM (active)
C=C[C@]1(C)C[C@@H](OC(=O)CSC2C[C@H]3CC[C@@H](C2)N3C)[C@]2(C)[C@H](C)CC[C@]3(CCC(=O)[C@H]32)[C@@H](C)[C@@H]1O (stereo not given in full),0.477%,inactive,inactive,inactive,–
Cc1cccc2c1NC(=O)C2(c1ccc(O)cc1)c1ccc(O)cc1,–,inactive,inactive,inactive,0.213 µM (active)
COc1cccc(OC)c1-c1nc(C(=O)N[C@@H](CC(C)C)C(=O)O)cn1-c1ccnc2cc(Cl)ccc12,-8.59%,inactive,inactive,inactive,–
COc1cc(Nc2nc3ccccc3nc2NS(=O)(=O)c2ccc(NC(=O)c3ccc(OC)c(C)c3)cc2)cc(OC)c1,-18.6%,inactive,inactive,inactive,–
CCNC(=O)[C@H]1O[C@H](n2cnc3c(NCC(c4ccccc4)c4ccccc4)nc(C(=O)NCCNC(=O)NC4CCN(c5ccccn5)CC4)nc32)[C@H](O)[C@@H]1O,-9.55%,inactive,inactive,inactive,–
OCC(Cc1ccccc1)Nc1nc(Oc2ccc3c(c2)CCC3)nc2c1ncn2Cc1ccc(-c2ccccc2)cc1 (stereo not given),6.21%,inactive,inactive,inactive,–
CCC(COC)n1nnc2c(Nc3ccc(OC)cc3C)nc(C)cc21 (stereo not given),-5.25%,inactive,inactive,inactive,–
O=C(Nc1cc(-c2ccccc2)nn1-c1ccccc1F)c1ccc([N+](=O)[O-])cc1,-5.73%,inactive,inactive,inactive,–
Nc1nc2c(c(N3CCNCC3)n1)CCC1=C2[C@@H]2CCCC[C@@H]2O1,-18.1%,inactive,inactive,inactive,–
CCCCNc1nc(N)c2[nH]c(=O)n(Cc3ccc(OCCN(C)C)nc3)c2n1,-9.55%,inactive,inactive,inactive,–
CCCN1CCC[C@@H](c2cccc(S(C)(=O)=O)c2)C1,-7.64%,inactive,inactive,inactive,–
CC(=O)[C@H]1CC[C@H]2[C@@H]3C=CC4=CC(=O)CC[C@@]4(C)[C@@H]3CC[C@]12C,-8.47% and 12.4%,inactive,inactive,inactive,–
Cc1cc(C)c(S(=O)(=O)n2cc(C)cc2C)c(C)c1,5.73%,inactive,inactive,inactive,–
